# The full list was thinned out, with hits kept by preference.
# Pf Dd2 growth: blocks in vitro growth of P. falciparum Dd2 | P. falciparum Dd2 growth, SYBR Green, 72 h | 120,000 compounds, 4.3% hits | AID 1347417 | Potency, µM (doses to about 28.9 µM), for inactives: at the highest dose activity, negative = inhibition, usual class: inhibitors; active = well fitted inhibition curve with a large enough effect;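 note: plate controls were DMSO vehicle for no effect and reference drug for full effect; nearly all actives have a fitted effect of over 65% in size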
#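 Readout: SYBR Green fluorescence, 485 nm excitation, 535 nm emission, after ~16 h lysis at 37C. Before that, Dd2-infected red cells (2.5% hematocrit) grew 72 h with compound, 29 uM top final concentration.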
# Active calls of the source: *; i = inactive; [ ] = another dose, or the depositor's remark. Potency is the fitted concentration of half-maximal effect.
SMILES,Pf Dd2 growth
COc1ccc(CC(=O)NCCc2sc(-c3ccc(Cl)cc3)nc2C)cc1OC,i
O=C1CCN(S(=O)(=O)c2ccccc2)CCCN(Cc2ccc3cc[nH]c3c2)CCN1,5µM*
CCC(Sc1nc2ccccc2c(=O)n1CCc1ccc(OC)c(OC)c1)C(=O)N(CC)CC (stereo not given),-5%
CCNC(=O)N1CCOc2ccc(CCC(=O)NCCOc3ccccc3OC)cc2C1,-26%
CC(C)Oc1ccccc1CN1CCC([C@@H]2CNC[C@H]2CO)CC1,-1%
CCC(=O)N1CCc2cc(Br)cc(S(=O)(=O)NCCc3ccc(C)cc3)c21,i
COc1ccc(Nc2cc(C(=O)NC3CCCC3)c3ccccc3n2)cc1,4%
CCOCCn1nc(C)cc1C(=O)N1CCC2(CC(=O)NC2=O)C1 (stereo not given),5%
Cc1cc(-c2cc3c(nc2-c2ccccc2)nc(C(=O)NC2CCN(C)CC2)n3C)ccn1,6.3µM*
COc1ccc(C(=O)N[C@@H]2CCC[C@@H]2C(=O)N2CCCC2)cc1,-20%
O=[S+]([O-])(c1ccncc1)c1nnn2c1nc(NC1CCCC1)c1ccccc12,3%
Cc1ccccc1-c1nc(CS(=O)(=O)CC(=O)Nc2c(C)cccc2C)c(C)o1,4%
Cc1nn(C)c(C)c1-c1cc(C(=O)N[C@H]2CC[C@H]2NC(C)C)n(C)n1,i
Cc1ccc(Cl)cc1N1CCN(C(=O)c2cc3c(=O)n(C)c4ccccc4c3s2)CC1,32%[5.79 µM]
O=C(Nc1ccc2ncnc(N3CCCCC3)c2c1)c1c(F)cccc1Cl,i
COc1ccc(Cl)cc1NC(=O)Cn1nnc(C(=O)NCc2cccs2)c1N,2%
Cc1ccc(C)c(NC(=O)C2CCCN(c3ncnc4onc(C)c34)C2)c1 (stereo not given),-25%
CC1=C(C(=O)Nc2cc(Cl)ccc2C)C(c2ccccc2F)n2ncnc2N1 (stereo not given),10%
c1ccc(Oc2cc3c(cn2)NCCN(Cc2ccsc2)C3)cc1,-4%[44.1 µM]
Cc1ccc(-c2nc(-c3nnn4c3COC(c3ccccc3Cl)C4)no2)cc1 (stereo not given),-9%
CCN(Cc1c(F)cccc1Cl)C(=O)CCc1c(C)nn(C)c1C,-17%
Cc1cnc(C(=O)N2CCC3(CC2)CC(N(Cc2ccc(F)cc2)C2CC2)CCO3)cn1 (stereo not given),-6%
COCCCNC(=O)C1CCN(c2nn3cc(-c4ccc(F)cc4)nc3s2)CC1,-4%
COc1cc(-c2ccnc3nc(CC(C)C)nn23)cc(OC)c1OC,i
CC(C)c1nc2c(c(-c3ccc(O)cc3)n1)CN(C(=O)c1ccccc1)CC2,-13%
SMILES,Pf Dd2 growth
CC(=O)NC[C@@H]1C=C(C)[C@H](Cc2nc3ccccc3[nH]2)C[C@H]1C(C)C,-24%[44.1 µM]
CCOc1ccc2c(c1)c(=O)c(S(=O)(=O)c1ccc(Cl)cc1)cn2Cc1ccccc1C,13µM*
O=C(NCCc1ccccc1)c1ccc(CSc2nc3ccncc3n2Cc2ccccc2)cc1,8.9µM*
Cc1ccc(-n2cc(CN3CCC(CCO)CC3)c(-c3cccc(C)c3)n2)cc1,10µM*
Cc1ccc(C(=O)N(CC(C)C)CC2CN(C(=O)Nc3cccc(Cl)c3)CCO2)cc1 (stereo not given),-26%
Cc1ccc(-c2nc3n(n2)C(c2ccccc2C)C=C(c2ccc(Cl)cc2)N3)cc1 (stereo not given),5µM*
O=C1NC2(CCN([S+](=O)([O-])c3ccccc3)C2)COc2ccccc21 (stereo not given),6%
COC(=O)N1CCc2nc(-c3ccc(OC)cc3)nc(-c3ccccc3)c2C1,i
COc1ccc(C(=O)N[C@H]2CCOC[C@H]2C2CCOCC2)cc1O,-5%
O=C(NCc1ccccn1)c1csc(N2CCN(c3ccccc3)CC2)n1,i
CCOC(=O)C1=C(CN(C)Cc2ccccc2)NC(=O)NC1c1ccc(OC)cc1 (stereo not given),i
Cn1cc(CN2C[C@@H]3C[C@H](C2)c2ccc(NC(=O)COc4ccccc4)c(=O)n2C3)c2ccccc21,-3%
COc1ccc(C(=O)Nc2ccc(-c3nnc4n3CCCCC4)cc2)cc1OC,-14%
CCOc1cc(CNc2ccc(C(=O)O)cc2)ccc1OCc1ccccc1,6%
Cc1ccc(S(=O)(=O)N2CC(c3nc(-c4ccncc4)no3)C2)cc1Cl,-24%
O=C(NC1CC1)c1ccc(Cn2c(SCc3ccccc3F)nc3cccnc32)cc1,-4%
CN(C(=O)CSc1nnc(-c2ccc([N+](=O)[O-])cc2)o1)C1CCCCC1,23%
CCn1c(C2CCN(C(=O)CCNC(=O)c3ccc(F)cc3)CC2)n[nH]c1=O,-24%
O=C1Nc2ccc(Br)cc2C(=O)N2CC[C@H](NS(=O)(=O)c3cccs3)C[C@@H]12,9%
CCOC(=O)c1c(C)[nH]c(C)c1S(=O)(=O)N1CCCC(C(=O)Nc2cccc(C)n2)C1 (stereo not given),-5%
COc1ccc(NC(=O)Cn2c(-c3ccccc3)nc(C)c(CCO)c2=O)cc1OC,i
CCN1c2cc(C(=O)NCc3ccc(OC)c(OC)c3)ccc2C(=O)N2CCCCCC21 (stereo not given),-23%
CC(C)CCN1C(=O)CC[C@]2(C(=O)N3CCOCC3)CCCC[C@@H]12,-19%
CCC(CC)NC(=O)CCC1CCN(C(=O)c2ccccc2Cl)CC1,-13%
O=[S+]1([O-])NCC2(CCN(Cc3ccccc3C(F)(F)F)CC2)Nc2ccccc21,13µM*
SMILES,Pf Dd2 growth
CCCN1CCC2(CCN([S+](=O)([O-])c3cccs3)CC2)Oc2ccccc21,11µM*
CCOC(=O)c1ccc(N2C(=O)c3[nH]nc(-c4ccc(C)cc4)c3C2c2cccc(F)c2)cc1 (stereo not given),5µM*
COc1ccccc1Cc1nccc(C2(c3ccccc3Cl)CCNCC2)n1,8.9µM*
Cc1cccc(OCc2ccc(-c3nc(C#N)c(N4CCN(c5ccccc5)CC4)o3)o2)c1,10µM*
CCOc1ccc(NC(=O)Cn2cc(C(=O)c3ccc(OC)cc3)c(=O)c3cc4c(cc32)OCO4)cc1,4%
Oc1ccc(Cl)cc1Nc1nc2ccccc2n2cnnc12,-3%
CCc1cc(N2CCN(C)C3(CCC(=O)N(C)CC3)C2)nc(N(C)C)n1 (stereo not given),-13%
c1cc(CN2CCNc3cc(-c4ccsc4)ncc3C2)ccn1,i
FC(F)(F)c1ccc(N2C3CCC2CN(Cc2ccc(-c4ccccc4)cc2)C3)cc1,i
O=C(c1ccco1)N1C[C@@H](CO)[C@H](c2ccncc2)C1,9%
CCOc1ccc(NC(=O)CSC2=Nc3ccccc3C3=NC(CCC(=O)NCc4ccccc4)C(=O)N23)cc1 (stereo not given),i
O=C1Cc2c(-c3ccccc3OCc3ccccc3)n[nH]c2CN1Cc1ccccn1,10µM*
COc1ccc(CN2CCN(CC(N)=O)CC2CCO)c(F)c1 (stereo not given),-3%
COC(=O)CC1Oc2ccc(F)cc2-n2cc(-c3ccc(Cl)cc3)nc21 (stereo not given),11µM*
C[C@@H]1CN(C(=O)c2scc3c2CCCC3)C[C@@]1(O)C1CC1,-18%
Cc1ccccc1OCCCCn1c(C2CC(=O)N(c3ccccc3Cl)C2)nc2ccccc21 (stereo not given),14%
Cc1cccc(-n2ncc(C(=O)N3CCOCC3)c2C2CCN(C(=O)OC(C)(C)C)CC2)c1,21%
C#CCN(C)Cc1nc(C2(O)CCN(C(=O)Cc3ccccc3)CC2)cs1,-3%[44.1 µM]
